Rows were chosen to be rich in hits. Some 5% of all compounds tested hit in one or more screens of this group.
CHT inh – inhibits the human high affinity choline transporter; B-score at 10 µM; 310,000 tested, 0.86% active; Q9GZV3; CHT-expressing cells, membrane potential dye, choline response; active compounds read low;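 active means B-score over 3 SD under the library average, and starting fluorescence ratio not unusually high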;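 further: choline stimulus applied at its EC90 after an EC20 pre-addition; B-score computed on integrated fluorescence ratio after choline addition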
Target sequence (Q9GZV3 whole entry, looked up): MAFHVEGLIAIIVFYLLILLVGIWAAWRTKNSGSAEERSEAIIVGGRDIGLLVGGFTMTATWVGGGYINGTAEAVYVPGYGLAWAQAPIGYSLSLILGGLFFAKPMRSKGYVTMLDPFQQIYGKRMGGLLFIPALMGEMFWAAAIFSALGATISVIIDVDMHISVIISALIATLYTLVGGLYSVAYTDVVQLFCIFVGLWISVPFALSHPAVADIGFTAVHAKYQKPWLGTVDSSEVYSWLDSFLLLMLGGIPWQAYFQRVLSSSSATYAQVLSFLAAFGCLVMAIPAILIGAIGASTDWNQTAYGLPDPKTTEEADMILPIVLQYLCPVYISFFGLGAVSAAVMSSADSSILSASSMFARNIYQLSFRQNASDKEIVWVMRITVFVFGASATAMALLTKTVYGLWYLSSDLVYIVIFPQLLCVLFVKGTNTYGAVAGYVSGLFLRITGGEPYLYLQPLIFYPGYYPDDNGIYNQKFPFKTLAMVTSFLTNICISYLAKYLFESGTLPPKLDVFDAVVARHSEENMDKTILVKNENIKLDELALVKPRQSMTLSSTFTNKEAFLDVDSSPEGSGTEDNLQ
PREPL inh – human PREPL enzyme inhibition; Q4J6C6; recombinant PREPL, fluorescence polarization activity-based probe; inhibition, % at 5.96 µM; 320,000 tested, 0.68% active; AID 2751; in the data active means inhibition above about 43%;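 further: 0% = enzyme with DMSO and 100% = wells lacking enzyme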
ALR inh – inhibitors of human sulfhydryl oxidase ALR. 290,000 tested, 3.8% active. inhibition, % (concentration not given with the values). purified ALR, DTT oxidation, H2O2 HRP-luminol luminescence;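 active means mean replicate inhibition above about 79%, with every replicate also reaching it, limit read from the data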
CHT allo act – allosterically activates the human high affinity choline transporter; CHT-expressing cells, membrane potential dye, choline EC20; active compounds read high; LV-AA mutant CHT in HEK293 cells; B-score at 10 µM; 310,000 tested, 0.49% active;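 active means initial fluorescence not abnormally high and integrated response B-score, plate-corrected, over 3 SD above library mean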
AI-2 QS mod – Vibrio harveyi AI-2 quorum sensing modulation | Vibrio harveyi JMH597 AI-2 luminescence/OD600 ratio, 9 h; active compounds read low; strain lacks LuxN and CqsS sensors; 0 = neutral-control median | activity change, % at 7.5 µM | 300,000 tested, 0.4% active; in the data active means activity change below about -75%, passing the limit was not always enough;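 further: luminescence divided by OD600 gain over 9 h not by final OD600 alone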
Active calls of the source: *; i = inactive; nt = no result given; ! = repeats disagree.

SMILES | CHT inh | PREPL inh | ALR inh | CHT allo act | AI-2 QS mod
CC(=O)NC12CC3CC(C1)CC(C(=O)Nc1nc4c(C)cccc4s1)(C3)C2 | i | 28 | -5 | i | 22
Cc1[nH]c(SCC(=O)Nc2cc(C(N)=O)cc(C(N)=O)c2)nc1Cc1ccccc1 | nt | 7 | 97* | nt | nt
Cc1cccc(N2CCN(C(=O)c3ccc(CS(=O)Cc4cccc(Cl)c4)o3)CC2)c1C (stereo not given) | i | 0 | 100* | i | 26
COc1cc(/C(C)=N/N2CCN(Cc3ccc(C)cc3)CC2)ccc1O | i | 3 | 89* | i | 12
CCc1cc2c(Nc3ccc(O)cc3)nc(C)nc2s1 | i | -4 | 100* | i | 32
CC(=O)Nc1ccc(SC[C@H](CC(C)C)N2CCN(CCc3ccccc3)CCC2=O)cc1 | i | -12 | 99* | i | 6
S=c1[nH]nc(C2CCCCC2)n1/N=C/c1ccncc1 | i | 6 | -1 | i | 9
COc1ccc(N2CCN(Cc3nc(Cc4cccc(F)c4)no3)C(C)C2)cc1 (stereo not given) | i | 1 | 98* | i | 27
O=C(Nc1ccc(Cl)cc1)ON=C1CCCC1 | i | 15 | 55 | i | 7
O=C(CSC1CCCCC1)N1CCN(c2ccccc2)CC1 | i | -6 | 98* | i | 6
O=C(NN=C(Cc1ccccc1)Cc1ccccc1)c1ccccc1F | i | 11 | -2 | i | -2
Cc1cccc(NC(=S)N/N=C/c2ccc([N+](=O)[O-])s2)c1 | i | 27 | -29 | i | -212*
O=[N+]([O-])c1cc(Cl)c(O)c2ncccc12 | nt | nt | nt | nt | -88*
Cc1cc(=O)[nH]c(SCC(=O)Nc2nnc(SCc3ccccc3)s2)n1 | i | -2 | -12 | i | 27
CCN(CC)c1ccc(C(=O)NNC(=O)CN2C(=O)NC(C)(c3ccccc3)C2=O)cc1 (stereo not given) | nt | 8 | 33 | nt | nt
O=C(O)c1cc(-c2ccco2)nc2ccc(Br)cc12 | i | 18 | 98* | i | 51
O=C(NCC(=O)N1CCCCCC1)c1ccc(Cl)cc1 | i | 2 | -5 | i | -9
Cc1ccc(Nc2c(-c3ccc(N4CCOCC4)cc3)nc3ncccn23)cc1 | i | 11 | 21 | i | 23
CC(Oc1ccccc1)C(=O)N1CCN=C1SCc1ccccc1 (stereo not given) | i | -1 | 1 | i | 31
CN(C)c1cccc(NC(=O)c2ccco2)c1 | i | 20 | 99* | i | 16
CCOC(=O)C1=C(O)/C(=C/c2cccc(OC)c2O)N=C1C | i | 0 | 78* | i | 12
COc1ccc(/C=C/C(=O)c2ccccc2O)cc1 | i | 5 | 16 | i | 9
CN(C)C1(CNC(=O)C2CCN(S(=O)(=O)c3cc(Cl)ccc3Cl)CC2)CCCCC1 | i | -51 | -2 | i | 12
Cc1ccc(Nc2c(-c3ccc(N4CCOCC4)cc3)nc3cnccn23)cc1 | i | 16 | 99* | i | -2
COc1cc(/C=N/N2CCN(Cc3ccc(C)cc3)CC2)cc(OC)c1O | i | 37 | 99* | i | 2
SMILES | CHT inh | PREPL inh | ALR inh | CHT allo act | AI-2 QS mod
Cc1cccc(N2CCN(S(=O)(=O)c3ccc(Cl)nc3)CC2C)c1 (stereo not given) | nt | -10 | 66 | nt | nt
O=C(C(=O)N1CCN(c2cccc(Cl)c2)CC1)N1CCCCC1 | i | 0 | 5 | i | 18
Cc1cc(NS(=O)(=O)c2ccc(NC(=O)Cc3cccs3)cc2)no1 | i | 5 | nt | i | -78*
CC(/C=N/n1c(-c2n[nH]c3c2CCC3)n[nH]c1=S)=C\c1ccco1 | i | 14 | 94* | i | 44
CCCn1c(SCC(=O)NNC(=O)c2ccccc2)nnc1-c1cccnc1 | i | -4 | -8 | i | -1
CCOc1ccc(C(O)(c2ccccc2)C(CN2CCCC2)c2ccccc2)cc1 (stereo not given) | i | 16 | 7 | i | 3
S=C(NCCCN1CCOCC1)N1CCN(c2ccccc2)CC1 | i | 24 | 98* | i | 19
O=C(CSCC(=O)N1CCCc2ccccc21)Nc1nc(-c2ccccc2)cs1 | i | -3 | 100* | i | 10

Assay outcomes as filed in PubChem BioAssay.
